Shown is part of a subset that was picked to be rich in hits.
Sfp PPTase inh – qHTS Assay for Inhibitors of Bacillus subtilis Sfp phosphopantetheinyl transferase (PPTase). Biochemical Sfp PPTase activity, qHTS. Potency, µM, for the others: largest response in the series, negative = inhibition, hits mostly inhibitors. 310,000 tested, 3.5% active. AID 1490, 2009;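 also: the enzyme is Sfp with the accession as filed and its product quenches rhodamine fluorescence; 0% = enzyme reaction without inhibitor and -100% = no enzyme wells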
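Reaction rates are the 30-min fluorescence difference (ex 525, em 598 nm) in wells containing 15 nM Sfp, 5 uM rhodamine-CoA and 12.5 uM BHQ-2-YbbR at pH 7.6 with 10 mM MgCl2.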
GRP78 ERSR act – qHTS for Inducers of the Endoplasmic Reticulum Stress Response (ERSR) in Human Glioma: qHTS | U87-MG GRP78 promoter luciferase reporter, 16 h | Potency, µM, inactives show at the highest dose activation, actives largely listed as activators | 420,000 tested, 0.02% active; also: series mostly up to about 76 µM; % of control where 0% means no effect; nearly all actives have a fitted effect of over 35% in size
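Stably transfected U87-MG human glioma cells carrying a GRP78-based luminescent sensor were seeded at 1000 cells/well, pin-dosed with compounds and incubated 16 h. Luciferase reagent was then added, and end-point luminescence was read after 10 min at room temperature.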
G9a inh – qHTS Assay for Inhibitors of Histone Lysine Methyltransferase G9a. G9a H3K9 monomethylation, AlphaScreen, 2 h. AID 504332, 2011. 350,000 tested, 8.8% active. Histone-lysine N-methyltransferase EHMT2 (Homo sapiens), Q96KQ7. Potency, µM (top dose mostly 102 µM), for inactives: top-dose activity, negative = inhibition, hits mostly inhibitors; also: % is scaled to controls: 0 for no effect and ±100 for the full control effect; nearly all actives have a fitted effect of over 75% in size
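Readings reflect AlphaScreen signal from monomethyl-H3K9 antibody detection. HMT at 20 nM; substrate b-H3K9 500 nM; cofactor SAM 20 uM; 2 h RT reaction; compounds tested as titrations in qHTS with 15 min preincubation.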
ALOX12 inh – Primary qHTS assay for inhibitors of human arachidonate 12S-lipoxygenase (ALOX12): Round 2 | Polyunsaturated fatty acid lipoxygenase ALOX12 (Homo sapiens), P18054 | purified 12hLO, xylenol orange hydroperoxide absorbance | Potency, µM (doses to about 108 µM), for the others: at the top dose activity change, negative = inhibition, most hits filed as inhibitors | 580,000 tested, 1.1% active; also: % is scaled to controls: 0 for no effect and ±100 for the full control effect
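Purified human 12hLO (150 nM final) in 25 mM Hepes, 0.01% Triton X-100, pH 7.0 was preincubated 15 min at room temperature with compound. Then 40 uM arachidonic acid was added, 30 min. Hydroperoxide was read by Fe-XO absorbance ratio 573/405 nm.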
VDR inhibitor – Inhibitors of the vitamin D receptor (VDR): qHTS; Potency, µM, without a hit: max response, negative = inhibition, most hits filed as inhibitors; VDR-SRC2-3 peptide fluorescence polarization, 2 h; Vitamin D3 receptor (Homo sapiens), P11473; AID 504847, 2011; 400,000 tested, 0.93% active; also: % is scaled to controls: 0 for no effect and ±100 for the full control effect
Target sequence (P11473 whole entry, looked up): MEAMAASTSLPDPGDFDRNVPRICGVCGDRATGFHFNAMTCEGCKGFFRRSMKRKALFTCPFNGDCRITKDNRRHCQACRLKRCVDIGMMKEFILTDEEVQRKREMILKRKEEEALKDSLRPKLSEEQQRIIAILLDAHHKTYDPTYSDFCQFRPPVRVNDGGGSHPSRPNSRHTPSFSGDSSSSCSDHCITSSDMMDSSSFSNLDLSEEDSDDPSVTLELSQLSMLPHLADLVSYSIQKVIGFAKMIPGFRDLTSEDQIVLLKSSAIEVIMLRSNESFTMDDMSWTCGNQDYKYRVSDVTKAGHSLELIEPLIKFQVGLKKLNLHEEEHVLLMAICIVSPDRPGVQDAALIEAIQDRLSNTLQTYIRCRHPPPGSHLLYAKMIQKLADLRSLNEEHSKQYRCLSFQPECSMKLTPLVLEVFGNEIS
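Signal is fluorescence polarization, reporting how far test compounds block the interaction of VDR with the SRC2-3 coregulator peptide after a 2 h room-temperature incubation.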
* marks the source's active call; other numbers are inactive results; ! = not active in a repeat; [ ] = remark or other dose. Calls follow the shape of the dose curve; as a rule, active = well fitted curve in the direction sought with a large enough effect; inconclusive = small, poorly fitted or top-dose-only effect, or another doubt; inactive = no such curve, though single readings can be large; an effect the other way counts as inactive or inconclusive. Potency is read from the fitted curve at half-maximal effect.

Results for COc1ccc(C2C(C(C)=O)=C(C)Oc3ncn4nc(-c5cccnc5)nc4c32)cc1 (stereo not drawn) ?
ALOX12 inh: -16%

What do the screens show for `CN1CCN(C(=O)c2c(O)c3cccc4c3n(c2=O)CCC4)CC1`?
Sfp PPTase inh: 6%; GRP78 ERSR act: -7%; G9a inh: 14µM*; ALOX12 inh: inconclusive; VDR inhibitor: 9%

How did CCn1c(=S)[nH]c2sc3c(c2c1=O)CCCC3 do in these assays?
Sfp PPTase inh: 2%; GRP78 ERSR act: -3%; ALOX12 inh: inconclusive; VDR inhibitor: inconclusive

Results for CCOC(=O)c1sc(C)nc1C1CCN(C(=O)OCC)CC1 ?
Sfp PPTase inh: -14%; GRP78 ERSR act: 2%; G9a inh: 45µM*; ALOX12 inh: -7%; VDR inhibitor: -11%

What do the screens show for `Cc1cc(C)c(OCCOCCN(C)C)c(Br)c1`?
Sfp PPTase inh: -43%; GRP78 ERSR act: -4%; G9a inh: 10µM*; ALOX12 inh: -34%; VDR inhibitor: 5%

How did N#C/C(=C\c1coc2ccc(O)cc2c1=O)C(=O)Nc1nc2ccccc2s1 do in these assays?
Sfp PPTase inh: -29%; GRP78 ERSR act: inconclusive; G9a inh: inconclusive; ALOX12 inh: 11µM*; VDR inhibitor: inconclusive

Results for CC(C)C(=O)NCCSCc1cccs1 ?
ALOX12 inh: 30%

What do the screens show for `Cc1cccc(NCc2ccccc2O)c1C`?
Sfp PPTase inh: 4%; GRP78 ERSR act: 3%; G9a inh: inconclusive; ALOX12 inh: inconclusive; VDR inhibitor: 3%

What do the screens show for `O=C(N/N=C/c1ccc(-c2ccccc2[N+](=O)[O-])o1)c1cncc(Br)c1`?
Sfp PPTase inh: inconclusive; GRP78 ERSR act: 0%; G9a inh: 32µM*; ALOX12 inh: -1%; VDR inhibitor: inconclusive

How did Cc1ccc(/C=c2\s/c(=C(/C#N)C(=O)N3CCCC3)n(Cc3ccco3)c2=O)s1 do in these assays?
Sfp PPTase inh: 13µM*; GRP78 ERSR act: -1%; G9a inh: inconclusive; ALOX12 inh: inconclusive; VDR inhibitor: -8%

What do the screens show for `COc1ccc(-c2noc(CN(C(=O)c3ccco3)C(C)C)n2)cc1OC`?
ALOX12 inh: 15%

How did CCOc1cccc(C2C(C(=O)c3cccs3)=C(O)C(=O)N2Cc2cccnc2)c1 (stereo not drawn) do in these assays?
Sfp PPTase inh: 14%; GRP78 ERSR act: 1%; G9a inh: 56µM*; ALOX12 inh: -4%; VDR inhibitor: 3%

What do the screens show for `CC1CN(C2CCN(S(=O)(=O)c3ccc(F)cc3)CC2)CC(C)O1` (stereo not drawn)?
Sfp PPTase inh: -5%; GRP78 ERSR act: -4%; G9a inh: 10µM*; ALOX12 inh: -18%; VDR inhibitor: -8%

How did CCNC(=O)Cn1cnc2c(c(C)c(C)n2-c2ccc(Cl)cc2)c1=O do in these assays?
ALOX12 inh: -76%

How did Cc1ccccc1S(=O)(=O)Nc1nc2ccccc2nc1Cl do in these assays?
Sfp PPTase inh: 6%; GRP78 ERSR act: -2%; G9a inh: inconclusive; ALOX12 inh: -22%; VDR inhibitor: -5%

What do the screens show for `Cc1ccc2nc(SCC(=O)Nc3c(F)cccc3F)[nH]c2c1`?
Sfp PPTase inh: 11%; GRP78 ERSR act: 3%; G9a inh: -42%; ALOX12 inh: -15%; VDR inhibitor: 17%

How did CCOC(=O)c1ccc(NC(=S)NCCC2=CCCCC2)cc1 do in these assays?
Sfp PPTase inh: 48%; GRP78 ERSR act: -3%; G9a inh: 62%[59 µM]; ALOX12 inh: 40µM*; VDR inhibitor: -13%

What do the screens show for `C#CCOCCOCCOCCNc1nc(N2CCN(C(=O)Cn3cc(CCCN=C(N)N)nn3)CC2)nc(N2CCN(C(=O)[C@H](CCCCN)n3cc(CCCC)nn3)CC2)n1`?
GRP78 ERSR act: -4%; G9a inh: -2%[2.33 µM]; ALOX12 inh: inconclusive; VDR inhibitor: -5%

Results for S=C(NCCc1ccc(Cl)cc1)Nc1ccc(Nc2ccccc2)cc1 ?
ALOX12 inh: 28µM*
